# Bioassay records deposited in PubChem BioAssay by National Center for Advancing Translational Sciences (NCATS).
# Tau ThT inhib: qHTS for Inhibitors of Tau Fibril Formation, Thioflavin T Binding. recombinant tau K18 P301L, heparin-induced fibrillization, ThT fluorescence. AID 1460, 2008. Potency, µM (top dose mostly 57.4 µM), actives largely listed as inhibitors. 2.1% of 270,000 active; further: nearly all actives have a fitted effect of over 55% in size
# Target sequence (P10636 561-689 P618L limits assumed): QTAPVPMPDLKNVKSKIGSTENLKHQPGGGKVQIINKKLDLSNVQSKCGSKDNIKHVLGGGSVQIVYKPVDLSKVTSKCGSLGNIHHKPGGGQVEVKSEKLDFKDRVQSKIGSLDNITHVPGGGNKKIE
#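 Aggregation was driven by heparin (20 uM final) acting on recombinant tau […] bearing P301L in 100 mM sodium acetate pH 7; fibrils were detected with Thioflavin T.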
# Coupling enz: qHTS Assay for Inhibitors of Fructose-1,6-bisphosphate Aldolase from Giardia Lamblia: Coupling assay counterscreen. activity change, negative = inhibition, % at 58.2 µM, hits read low. coupling enzyme system counterscreen, AmpLite Red fluorescence. 0.67% of 290,000 active; in the data active means activity change below about -30%
#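 Activity here indicates interference with the coupling reaction, not aldolase inhibition. Compounds at 57.5 uM final met coupling enzymes for 10 min at RT; substrate and AmpLite Red detection followed, with a 525/598 nm fluorescence read after 20 min.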
# USP1 inh: Inhibitors of USP1/UAF1: Primary Screen. recombinant USP1/UAF1, Ub-Rhodamine cleavage fluorescence. Potency, µM (doses to about 57.1 µM), most hits filed as inhibitors. AID 743255, 2014. Ubiquitin carboxyl-terminal hydrolase 1 (Homo sapiens), O94782. 0.23% of 390,000 active; further: nearly all actives have a fitted effect of over 60% in size
#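 1 nM enzyme complex + cpd, 15 min RT; start with Ub-Rho 150nM final; kinetic fluorescence ex 480/em 540, 6 reads q60 s. Buffer 50mM HEPES pH 7.8, 0.5mM EDTA, 0.1 mg/ml BSA, 1mM TCEP, 0.01% Tween-20.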
# Tau FP inhib: qHTS for Inhibitors of Tau Fibril Formation, Fluorescence Polarization; Microtubule-associated protein tau (Homo sapiens), P10636; K18 P301L tau heparin fibrillization, Alexa594 FP, 6 h; Potency, µM (series often up to 57.7 µM), usual class: inhibitors; 0.39% of 280,000 active; AID 1468, 2008; further: nearly all actives have a fitted effect of over 55% in size
#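 K18 P301L tau (15 uM unlabeled/0.24 uM Alexa 594-labeled, final) + compound + heparin 20 uM final; 100 mM NaOAc pH 7; 6 hr 37 C; ThT 30 uM final added, 1 hr RT; FP ex 555/em 632 nm.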
# Tau fluor cs: Counterscreen qHTS for Inhibitors of Tau Fibril Formation, Fluorescence Polarization. Potency, µM (top dose mostly 57.7 µM). AID 1463, 2008. tau K18 P301L (four-repeat tau fragment) Alexa594 fluorescence, heparin fibrillization. 0.93% of 280,000 active; further: nearly all actives have a fitted effect of over 55% in size
#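 Human K18 P301L tau (15 uM unlabeled plus 0.24 uM Alexa 594-labeled, final) in 100 mM sodium acetate pH 7 was mixed with compound and 20 uM heparin and incubated 6 hr at 37 C.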
# Numbers stand for hits; – = inactive; ? = inconclusive; · = not tested or not shown; [ ] = dose if it differs, or a comment. A selection: hits, their analogues and other compounds. The true share with any hit is near 2.3%. Unless noted, the call rests on the fitted dose curve; in most records, active means well fitted curve in the direction sought with a large enough effect; inconclusive means small, poorly fitted or top-dose-only effect, or another doubt; inactive means no such curve, though single readings can be large; an effect the other way counts as inactive or inconclusive.
SMILES,Tau ThT inhib,Coupling enz,USP1 inh,Tau FP inhib,Tau fluor cs
Cc1cccc(C(=O)OCC(=O)N2CCCCCC2)c1O,·,·,–,·,·
COc1ccc(N/C=C\C(=O)c2ccc3c(c2)OCO3)cc1,?,–,–,–,–
CCOC(=O)c1c(C)[nH]c(O)c1C=Nc1ccccc1,?,–,–,–,–
CCc1ccc(NC(=O)N(Cc2cn(CC)c3ccccc23)C2CCCCC2)cc1,–,·,–,–,–
CCOCCCNC(=O)c1ccc(-n2c(-c3ccccc3)cc3c2CCCCC3)cc1,–,·,–,20µM,?
COc1ccc(C(=O)Nc2ccc(OCC(F)(F)C(F)F)c(C(F)(F)F)c2)cc1OC,–,–,?,22.4µM,?
CCc1cc2c(=O)c(-c3ccc4c(c3)OCCO4)coc2cc1OS(C)(=O)=O,–,–,–,–,–
OCCN(CCO)c1nc(N2CCCCC2)c2nc(N(CCO)CCO)nc(N3CCCCC3)c2n1,?,–,28.2µM,–,?
C[C@@H]1/C=C\CC(=O)OC[C@H](C)C(=O)N[C@@H](C)C(=O)OC1,–[11.5 µM],–,·,–[11.6 µM],–[11.6 µM]
C[C@@H]1CN([C@@H](C)CO)C(=O)c2cc(N(C)C)ccc2O[C@@H](C)CCCCO[C@@H]1CN(C)S(=O)(=O)c1cccs1,·,·,–,·,·
Oc1c(Cl)cc(Cl)cc1C(C#Cc1ccccc1)N1CCOCC1 (centres undefined),14µM,–,–,–,?
Nc1c2c(nc3ccc(Br)cc13)N(c1ccccc1)CC2,?,–,–,–,14µM[quencher]
CC(C)(CO)CNC(=O)c1ccc2nc(Cc3cccc(Cl)c3)oc2c1,·,–,–,·,·
CCCCOc1ccc(OCCNC(=O)C2CCCN2C(=O)Nc2ccccc2)cc1 (centres undefined),·,–,–,·,·
Cc1ccc2nc(/C(C#N)=C\c3ccc(N4CCOCC4)o3)[nH]c2c1,12.6µM,–,25.1µM,?,?
CCN(CC)c1ccc(NC(=O)c2sc3ccccc3c2Cl)cc1,0.89µM,·,–,–,?
CCN1C(=O)/C(=C\c2ccco2)C(C(=O)OC)=C1C,?,–,–,–,–
COc1ccc(N/C=C\C(=O)c2ccc(C)cc2)cc1OC,10µM,–,–,–,?
COc1cc(SC#N)ccc1N=Cc1c(C)[nH]n(-c2ccc(Cl)cc2)c1=O,11µM,–,–,?,–
O=C(NC1(O)C(=O)c2ccccc2C1=O)c1ccccc1,2.82µM,–,17.8µM,?,–
COc1ccc(-c2n[nH]c(C)c2-c2cnn(-c3ccccc3)c2)c(O)c1,–,–,–,–,?
O=C(COC(=O)c1cn(-c2ccccc2)nc1-c1ccc(F)cc1)Nc1ncc(Cl)cc1Cl,–,–,–,–,?
Cc1ccc(C(=O)CNc2cccc([N+](=O)[O-])c2)cc1,?,–,–,–,–
CN(C)CCNC(=O)c1ccc(-n2c(-c3ccccc3)cc3c2CCCC3)cc1,?,·,–,–,–
CCCCNC(=O)C(c1ccc(OCC(=O)OC)c(C(=O)OC)c1)N(CCc1ccccn1)C(=O)CCCCCN1C(=O)NC(c2ccc(-c3ccccc3)cc2)C(C(=O)OCc2ccccc2)=C1C (centres undefined),–,–,·,–,–
SMILES,Tau ThT inhib,Coupling enz,USP1 inh,Tau FP inhib,Tau fluor cs
COc1cc(/C=N/NC(=O)c2cc(-c3cccs3)nc3ccccc23)ccc1O,?,–,–,–,17.8µM[quencher]
COc1cc(OC)c(N(C)S(=O)(=O)c2cccc(C(=O)OCC(=O)c3c[nH]c4ccccc34)c2)cc1Cl,–,–,–,13µM,?
Cc1ccc(CN(Cc2cccn2-c2nnc(N3CCCC3=O)s2)C(=O)Nc2ccccc2C(F)(F)F)cc1,–,·,–,–,–
Cc1ccc(/C=C2\SC(=S)N(NS(=O)(=O)c3ccc(C)cc3)C2=O)cc1,·,–,–,·,·
O=Cc1ccc(-c2ccc(F)cc2)o1,–,–,–,–,–
CCOc1ccc2nc(Cl)c(C3CC(c4ccc(OC)cc4)=NN3S(C)(=O)=O)cc2c1 (centres undefined),–,·,–,35.5µM,?
Cc1cccc(C2=NN(c3ccccc3)[C@H](CO)[C@H]2c2ccc(Cl)cc2)c1,?,–,–,?,11µM[quencher]
COc1ccc(C(=O)OCC(=O)c2c[nH]c3ccccc23)cc1OC,·,·,–,·,·
CN1CCS/C1=C/C=C1/SC(=S)N(Cc2ccccc2)C1=O,–,–,–,–,–
CCc1cnc2c(c1SCC(=O)Nc1ccc(OC)c(OC)c1)c(=O)n(C)c(=O)n2C,–,·,–,–,–
Oc1ccc(C=Nc2ccccc2-c2nc3ccccc3[nH]2)c(O)c1,?,–,–,?,?
O=C(c1ccccc1)N(Cc1ccco1)Cc1cccs1,–,·,–,–,–
Cc1ccc(C)c(N2CCN(c3nc4c(S(=O)(=O)c5ccccc5)nnn4c4ccc(Cl)cc34)CC2)c1,–,·,–,–,–
COc1ccccc1NS(=O)(=O)c1cc(NC(=S)Nc2cc(C)cc(C)c2)ccc1Cl,–,–,–,?,32µM[quencher]
Cc1cccc(N=C2NC(=O)/C(=C/c3cccn3C)S2)c1,7.9µM,–,–,–,–
COc1ccc(C)cc1NS(=O)(=O)c1ccc2c(c1)[C@H]1C=CC[C@H]1[C@@H](c1cccc(Cl)c1)N2,?,·,–,–,?
CCC1CCCCN1CCCNC(=O)c1c(C)oc2ncn(CC(C)C)c(=O)c12 (centres undefined),–,·,–,–,–
COc1ccc(C(=O)/C=C/c2cccs2)c(OC(=O)c2cccc([N+](=O)[O-])c2)c1,3.98µM,–,–,–,?
CCOC(=O)c1c(-c2cccs2)csc1NC(=O)CC(C)C,–,–,–,–,–
COc1ccc(-c2cc3ccccc3[nH]2)cc1,?,–,–,?,?
Cc1[nH]c2ccccc2c1C1(O)C(=O)N(Cc2ccccc2Cl)c2ccccc21 (centres undefined),?,·,–,–,?
Cc1cc(C)c2nc(NNC(=O)c3ccc(S(=O)(=O)N4CCCCC4)cc3)sc2c1,22µM,–,–,?,?
CC(C)N1CC=C2C(C#N)=C(N)C(C#N)(C#N)[C@H](c3ccoc3)[C@H]2C1,20µM,–,·,?,–
Cc1nn(C)c(C)c1N1C(=O)c2cccc3c(N)ccc(c23)C1=O,?,–,25µM,–,–
COc1ccc(C(=O)N2CCC3(CCN(Cc4ccccc4OC)CC3)CC2)cc1,·,–,·,·,·
Cc1cccc[n+]1C1C(c2ccccc2)C(C#N)=C(C(=C=[N-])C#N)NC1(O)C1CC1 (centres undefined),18µM,–,–,?,?
CN(C)c1nc(-c2ccc([N+](=O)[O-])cc2)cs1,12.6µM,–,–,–,?
